Measurements from paper PMC7862700, “An all-to-all approach to the identification of sequence-specific readers for epigenetic DNA modifications on cytosine”.

What was measured:
Experiment in all cases: DAPPL (digital affinity profiling via proximity ligation, sequencing); 10 mM Tris-HCl pH 7.5, 50 mM NaCl, 1 mM DTT, 4% glycerol, room temperature, 30 min; GST-TFs on glutathione beads, 16-mer random dsDNA library, 0.1% formaldehyde crosslink after washing; high values mean tight binding
Details in all cases: protein: recombinant; tags: N-terminal GST; dsDNA, one strand shown
ERF = target: T1, ERF (Homo sapiens, UniProt P50548 1-548)
T1 sequence: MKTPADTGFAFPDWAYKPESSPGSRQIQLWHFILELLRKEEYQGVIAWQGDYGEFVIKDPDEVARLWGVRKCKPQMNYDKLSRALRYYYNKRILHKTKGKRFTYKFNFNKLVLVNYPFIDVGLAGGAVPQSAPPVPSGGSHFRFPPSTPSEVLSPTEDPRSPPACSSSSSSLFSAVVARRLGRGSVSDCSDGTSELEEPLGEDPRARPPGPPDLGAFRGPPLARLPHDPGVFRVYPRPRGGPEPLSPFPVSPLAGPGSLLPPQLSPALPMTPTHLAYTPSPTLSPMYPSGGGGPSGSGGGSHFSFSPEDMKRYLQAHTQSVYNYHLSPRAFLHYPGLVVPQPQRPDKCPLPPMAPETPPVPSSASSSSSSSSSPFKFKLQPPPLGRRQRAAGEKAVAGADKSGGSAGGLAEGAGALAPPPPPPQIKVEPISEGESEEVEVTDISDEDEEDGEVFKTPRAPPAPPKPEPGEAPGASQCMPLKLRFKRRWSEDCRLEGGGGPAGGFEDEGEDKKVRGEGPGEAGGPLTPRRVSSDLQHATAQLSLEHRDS
Outline: (§1)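 GST fusions of human transcription factors were expressed in yeast and captured with glutathione beads. Once given DNA barcodes and pooled alongside a tag-only sample, they were incubated for 30 min at room temperature with 200 nmole of a random double-stranded 16-mer DNA library in Tris/NaCl/DTT/glycerol buffer, then washed, crosslinked (0.1% formaldehyde), proximity-ligated, PCR-amplified and sequenced on an Illumina NextSeq500. The binding signal of each hexamer is its read frequency for a factor divided by its frequency for the tag-only sample.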

ETV3L = target: T2, ETV3L (Homo sapiens, UniProt Q6ZN32 1-361)
T2 sequence: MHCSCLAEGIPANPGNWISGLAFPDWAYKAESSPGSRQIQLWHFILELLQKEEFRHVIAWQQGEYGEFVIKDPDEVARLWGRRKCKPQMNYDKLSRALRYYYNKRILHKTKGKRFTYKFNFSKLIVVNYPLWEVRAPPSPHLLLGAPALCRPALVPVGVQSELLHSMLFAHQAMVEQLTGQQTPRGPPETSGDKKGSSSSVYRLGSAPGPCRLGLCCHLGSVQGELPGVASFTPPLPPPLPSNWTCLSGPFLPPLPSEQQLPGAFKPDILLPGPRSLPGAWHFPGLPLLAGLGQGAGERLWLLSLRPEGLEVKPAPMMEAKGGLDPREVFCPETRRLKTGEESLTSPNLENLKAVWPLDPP
Outline: as §1

ETS2 = target: T3, ETS2 (Homo sapiens, UniProt P15036 1-469)
T3 sequence: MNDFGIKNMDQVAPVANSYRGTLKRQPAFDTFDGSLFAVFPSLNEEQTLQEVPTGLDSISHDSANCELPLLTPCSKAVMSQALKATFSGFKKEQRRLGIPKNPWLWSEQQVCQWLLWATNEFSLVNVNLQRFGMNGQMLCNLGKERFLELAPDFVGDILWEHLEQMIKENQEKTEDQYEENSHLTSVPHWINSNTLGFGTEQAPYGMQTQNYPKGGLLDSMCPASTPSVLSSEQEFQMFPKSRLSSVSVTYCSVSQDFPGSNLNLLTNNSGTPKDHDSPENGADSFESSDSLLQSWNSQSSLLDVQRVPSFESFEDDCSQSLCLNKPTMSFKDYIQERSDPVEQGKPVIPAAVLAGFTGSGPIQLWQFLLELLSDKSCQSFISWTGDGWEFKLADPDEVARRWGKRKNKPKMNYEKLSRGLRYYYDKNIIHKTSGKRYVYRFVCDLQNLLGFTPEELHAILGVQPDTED
Outline: as §1

SPDEF = target: T4, SPDEF (Homo sapiens, UniProt O95238 1-335)
T4 sequence: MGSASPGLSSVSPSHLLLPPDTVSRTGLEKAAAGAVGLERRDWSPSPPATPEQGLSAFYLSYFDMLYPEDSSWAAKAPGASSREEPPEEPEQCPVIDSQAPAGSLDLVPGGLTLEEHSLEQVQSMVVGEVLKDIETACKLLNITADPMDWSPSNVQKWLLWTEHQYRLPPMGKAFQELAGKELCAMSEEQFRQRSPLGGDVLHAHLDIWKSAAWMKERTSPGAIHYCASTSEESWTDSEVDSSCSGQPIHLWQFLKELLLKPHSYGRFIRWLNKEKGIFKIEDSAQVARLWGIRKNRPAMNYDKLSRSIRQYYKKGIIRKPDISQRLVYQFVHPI
Outline: as §1

ETV7 = target: T5, ETV7 (Homo sapiens, UniProt Q9Y603 1-341)
T5 sequence: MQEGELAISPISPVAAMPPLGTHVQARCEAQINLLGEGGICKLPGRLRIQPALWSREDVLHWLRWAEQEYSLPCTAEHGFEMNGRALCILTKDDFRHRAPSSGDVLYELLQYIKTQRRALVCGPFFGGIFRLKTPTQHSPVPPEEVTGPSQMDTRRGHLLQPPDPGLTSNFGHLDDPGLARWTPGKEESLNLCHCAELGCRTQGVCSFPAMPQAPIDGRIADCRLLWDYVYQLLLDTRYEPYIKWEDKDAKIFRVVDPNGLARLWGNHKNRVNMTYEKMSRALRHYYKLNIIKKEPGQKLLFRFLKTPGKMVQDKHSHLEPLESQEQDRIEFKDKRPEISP
Outline: as §1

ELF5 = target: T6, ELF5 (Homo sapiens, UniProt Q9UKW6-2 1-255)
T6 sequence: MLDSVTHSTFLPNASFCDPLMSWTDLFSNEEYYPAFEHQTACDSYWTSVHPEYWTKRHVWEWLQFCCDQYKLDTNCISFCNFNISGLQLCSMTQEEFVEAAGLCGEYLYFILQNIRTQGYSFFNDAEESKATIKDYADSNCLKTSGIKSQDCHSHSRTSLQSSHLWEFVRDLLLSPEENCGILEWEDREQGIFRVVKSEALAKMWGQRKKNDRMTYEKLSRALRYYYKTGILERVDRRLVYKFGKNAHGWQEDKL
Outline: as §1

ETV3 = target: T7, ETV3 (Homo sapiens, UniProt P41162-2 1-143)
T7 sequence: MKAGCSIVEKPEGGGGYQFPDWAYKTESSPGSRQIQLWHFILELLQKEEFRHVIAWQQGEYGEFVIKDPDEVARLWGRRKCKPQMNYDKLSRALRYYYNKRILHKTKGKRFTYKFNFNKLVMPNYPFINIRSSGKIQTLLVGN
Outline: as §1

ETV6 = ETV6 (Homo sapiens, UniProt P41212 1-452)
Outline: as §1

Chain of ETV6 (P41212 whole entry): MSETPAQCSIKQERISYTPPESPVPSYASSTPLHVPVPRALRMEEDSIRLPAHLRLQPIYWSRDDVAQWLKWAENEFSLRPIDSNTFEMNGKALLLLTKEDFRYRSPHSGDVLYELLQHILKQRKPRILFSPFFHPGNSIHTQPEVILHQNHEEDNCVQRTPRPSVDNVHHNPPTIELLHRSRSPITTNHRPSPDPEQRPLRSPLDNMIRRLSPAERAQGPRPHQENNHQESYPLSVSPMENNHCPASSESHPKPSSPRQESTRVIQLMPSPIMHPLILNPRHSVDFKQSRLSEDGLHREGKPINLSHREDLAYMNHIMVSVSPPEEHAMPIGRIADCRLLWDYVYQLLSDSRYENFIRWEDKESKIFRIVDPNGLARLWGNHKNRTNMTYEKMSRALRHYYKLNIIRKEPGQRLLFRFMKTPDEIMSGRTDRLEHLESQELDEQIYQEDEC

Sequence | binding signal (ERF) | binding signal (ETV3L) | binding signal (ETS2) | binding signal (SPDEF) | binding signal (ETV7) | binding signal (ELF5) | binding signal (ETV3) | binding signal (ETV6)
AACTAT | 1.17 fold enrichment (6-mer frequency, TF over GST control) | 1.28 fold enrichment (6-mer frequency, TF over GST control) | 1.45 fold enrichment (6-mer frequency, TF over GST control) | 1.42 fold enrichment (6-mer frequency, TF over GST control) | 1.38 fold enrichment (6-mer frequency, TF over GST control) | 1.45 fold enrichment (6-mer frequency, TF over GST control) | 1.28 fold enrichment (6-mer frequency, TF over GST control) | 1.33 fold enrichment (6-mer frequency, TF over GST control)
CAAATC | 1.12 fold enrichment (6-mer frequency, TF over GST control) | 1.1 fold enrichment (6-mer frequency, TF over GST control) | 1.09 fold enrichment (6-mer frequency, TF over GST control) | 1.26 fold enrichment (6-mer frequency, TF over GST control) | 1.13 fold enrichment (6-mer frequency, TF over GST control) | 1.08 fold enrichment (6-mer frequency, TF over GST control) |  | 1.05 fold enrichment (6-mer frequency, TF over GST control)
GAAAAG | 1 fold enrichment (6-mer frequency, TF over GST control) | 1.09 fold enrichment (6-mer frequency, TF over GST control) | 1.05 fold enrichment (6-mer frequency, TF over GST control) | 1.01 fold enrichment (6-mer frequency, TF over GST control) | 1.13 fold enrichment (6-mer frequency, TF over GST control) | 1.12 fold enrichment (6-mer frequency, TF over GST control) |  | 1.18 fold enrichment (6-mer frequency, TF over GST control)
CATAAC | 1.12 fold enrichment (6-mer frequency, TF over GST control) | 1.18 fold enrichment (6-mer frequency, TF over GST control) | 1.19 fold enrichment (6-mer frequency, TF over GST control) | 1.15 fold enrichment (6-mer frequency, TF over GST control) | 1.18 fold enrichment (6-mer frequency, TF over GST control) | 1.15 fold enrichment (6-mer frequency, TF over GST control) | 1.17 fold enrichment (6-mer frequency, TF over GST control) | 1.23 fold enrichment (6-mer frequency, TF over GST control)
CAACAT | 1.23 fold enrichment (6-mer frequency, TF over GST control) | 1.2 fold enrichment (6-mer frequency, TF over GST control) | 1.17 fold enrichment (6-mer frequency, TF over GST control) | 1.17 fold enrichment (6-mer frequency, TF over GST control) | 1.08 fold enrichment (6-mer frequency, TF over GST control) | 1.16 fold enrichment (6-mer frequency, TF over GST control) | 1.22 fold enrichment (6-mer frequency, TF over GST control) | 1.09 fold enrichment (6-mer frequency, TF over GST control)
TCGACG | 1.02 fold enrichment (6-mer frequency, TF over GST control) | 1 fold enrichment (6-mer frequency, TF over GST control) | 1.07 fold enrichment (6-mer frequency, TF over GST control) | 1.05 fold enrichment (6-mer frequency, TF over GST control) | 1.05 fold enrichment (6-mer frequency, TF over GST control) | 1.01 fold enrichment (6-mer frequency, TF over GST control) |  | 1.07 fold enrichment (6-mer frequency, TF over GST control)
GCAAAT | 1.11 fold enrichment (6-mer frequency, TF over GST control) | 1.05 fold enrichment (6-mer frequency, TF over GST control) | 1.01 fold enrichment (6-mer frequency, TF over GST control) | 1.11 fold enrichment (6-mer frequency, TF over GST control) | 1.04 fold enrichment (6-mer frequency, TF over GST control) | 1.01 fold enrichment (6-mer frequency, TF over GST control) |  | 1 fold enrichment (6-mer frequency, TF over GST control)
TAGGGT | 1.15 fold enrichment (6-mer frequency, TF over GST control) | 1.03 fold enrichment (6-mer frequency, TF over GST control) | 1.02 fold enrichment (6-mer frequency, TF over GST control) | 1.12 fold enrichment (6-mer frequency, TF over GST control) | 1.11 fold enrichment (6-mer frequency, TF over GST control) | 1.06 fold enrichment (6-mer frequency, TF over GST control) |  | 1.04 fold enrichment (6-mer frequency, TF over GST control)
ATCCCA | 1.21 fold enrichment (6-mer frequency, TF over GST control) | 1.1 fold enrichment (6-mer frequency, TF over GST control) | 1.03 fold enrichment (6-mer frequency, TF over GST control) | 1.1 fold enrichment (6-mer frequency, TF over GST control) | 1.2 fold enrichment (6-mer frequency, TF over GST control) | 1.17 fold enrichment (6-mer frequency, TF over GST control) |  | 1.12 fold enrichment (6-mer frequency, TF over GST control)
ATATAT | 1.51 fold enrichment (6-mer frequency, TF over GST control) | 1.41 fold enrichment (6-mer frequency, TF over GST control) | 1.39 fold enrichment (6-mer frequency, TF over GST control) | 1.43 fold enrichment (6-mer frequency, TF over GST control) | 1.29 fold enrichment (6-mer frequency, TF over GST control) | 1.42 fold enrichment (6-mer frequency, TF over GST control) | 1.41 fold enrichment (6-mer frequency, TF over GST control) | 1.44 fold enrichment (6-mer frequency, TF over GST control)
ATACCA | 1.06 fold enrichment (6-mer frequency, TF over GST control) | 1.08 fold enrichment (6-mer frequency, TF over GST control) | 1.06 fold enrichment (6-mer frequency, TF over GST control) | 1 fold enrichment (6-mer frequency, TF over GST control) | 1.02 fold enrichment (6-mer frequency, TF over GST control) | 1.03 fold enrichment (6-mer frequency, TF over GST control) |  | 1.01 fold enrichment (6-mer frequency, TF over GST control)
CTGCCG | 1.27 fold enrichment (6-mer frequency, TF over GST control) | 1.23 fold enrichment (6-mer frequency, TF over GST control) | 1.32 fold enrichment (6-mer frequency, TF over GST control) | 1.26 fold enrichment (6-mer frequency, TF over GST control) | 1.39 fold enrichment (6-mer frequency, TF over GST control) | 1.33 fold enrichment (6-mer frequency, TF over GST control) | 1.44 fold enrichment (6-mer frequency, TF over GST control) | 1.39 fold enrichment (6-mer frequency, TF over GST control)
TGACAA | 1.23 fold enrichment (6-mer frequency, TF over GST control) | 1.34 fold enrichment (6-mer frequency, TF over GST control) | 1.27 fold enrichment (6-mer frequency, TF over GST control) | 1.21 fold enrichment (6-mer frequency, TF over GST control) | 1.31 fold enrichment (6-mer frequency, TF over GST control) | 1.23 fold enrichment (6-mer frequency, TF over GST control) | 1.26 fold enrichment (6-mer frequency, TF over GST control) | 1.23 fold enrichment (6-mer frequency, TF over GST control)
GAATCC | 1.12 fold enrichment (6-mer frequency, TF over GST control) | 1.11 fold enrichment (6-mer frequency, TF over GST control) | 1.13 fold enrichment (6-mer frequency, TF over GST control) | 1.54 fold enrichment (6-mer frequency, TF over GST control) | 1.18 fold enrichment (6-mer frequency, TF over GST control) | 1.03 fold enrichment (6-mer frequency, TF over GST control) | 1.14 fold enrichment (6-mer frequency, TF over GST control) | 1.08 fold enrichment (6-mer frequency, TF over GST control)
ATCCGA | 1.22 fold enrichment (6-mer frequency, TF over GST control) | 1.24 fold enrichment (6-mer frequency, TF over GST control) | 1.08 fold enrichment (6-mer frequency, TF over GST control) | 1.26 fold enrichment (6-mer frequency, TF over GST control) | 1.15 fold enrichment (6-mer frequency, TF over GST control) | 1.25 fold enrichment (6-mer frequency, TF over GST control) | 1.11 fold enrichment (6-mer frequency, TF over GST control) | 1.24 fold enrichment (6-mer frequency, TF over GST control)
